Bioassay records deposited in PubChem BioAssay by National Center for Advancing Translational Sciences (NCATS).
BLM helicase inh-1: blocks DNA unwinding by human BLM helicase; 350,000 tested, 0.2% active; Potency, µM (highest dose often 56.1 µM), hits mostly inhibitors; P54132; recombinant BLM DNA unwinding, fluorescence dequenching; further: nearly all actives have a fitted effect of over 35% in size
Target sequence (P54132 whole entry, looked up): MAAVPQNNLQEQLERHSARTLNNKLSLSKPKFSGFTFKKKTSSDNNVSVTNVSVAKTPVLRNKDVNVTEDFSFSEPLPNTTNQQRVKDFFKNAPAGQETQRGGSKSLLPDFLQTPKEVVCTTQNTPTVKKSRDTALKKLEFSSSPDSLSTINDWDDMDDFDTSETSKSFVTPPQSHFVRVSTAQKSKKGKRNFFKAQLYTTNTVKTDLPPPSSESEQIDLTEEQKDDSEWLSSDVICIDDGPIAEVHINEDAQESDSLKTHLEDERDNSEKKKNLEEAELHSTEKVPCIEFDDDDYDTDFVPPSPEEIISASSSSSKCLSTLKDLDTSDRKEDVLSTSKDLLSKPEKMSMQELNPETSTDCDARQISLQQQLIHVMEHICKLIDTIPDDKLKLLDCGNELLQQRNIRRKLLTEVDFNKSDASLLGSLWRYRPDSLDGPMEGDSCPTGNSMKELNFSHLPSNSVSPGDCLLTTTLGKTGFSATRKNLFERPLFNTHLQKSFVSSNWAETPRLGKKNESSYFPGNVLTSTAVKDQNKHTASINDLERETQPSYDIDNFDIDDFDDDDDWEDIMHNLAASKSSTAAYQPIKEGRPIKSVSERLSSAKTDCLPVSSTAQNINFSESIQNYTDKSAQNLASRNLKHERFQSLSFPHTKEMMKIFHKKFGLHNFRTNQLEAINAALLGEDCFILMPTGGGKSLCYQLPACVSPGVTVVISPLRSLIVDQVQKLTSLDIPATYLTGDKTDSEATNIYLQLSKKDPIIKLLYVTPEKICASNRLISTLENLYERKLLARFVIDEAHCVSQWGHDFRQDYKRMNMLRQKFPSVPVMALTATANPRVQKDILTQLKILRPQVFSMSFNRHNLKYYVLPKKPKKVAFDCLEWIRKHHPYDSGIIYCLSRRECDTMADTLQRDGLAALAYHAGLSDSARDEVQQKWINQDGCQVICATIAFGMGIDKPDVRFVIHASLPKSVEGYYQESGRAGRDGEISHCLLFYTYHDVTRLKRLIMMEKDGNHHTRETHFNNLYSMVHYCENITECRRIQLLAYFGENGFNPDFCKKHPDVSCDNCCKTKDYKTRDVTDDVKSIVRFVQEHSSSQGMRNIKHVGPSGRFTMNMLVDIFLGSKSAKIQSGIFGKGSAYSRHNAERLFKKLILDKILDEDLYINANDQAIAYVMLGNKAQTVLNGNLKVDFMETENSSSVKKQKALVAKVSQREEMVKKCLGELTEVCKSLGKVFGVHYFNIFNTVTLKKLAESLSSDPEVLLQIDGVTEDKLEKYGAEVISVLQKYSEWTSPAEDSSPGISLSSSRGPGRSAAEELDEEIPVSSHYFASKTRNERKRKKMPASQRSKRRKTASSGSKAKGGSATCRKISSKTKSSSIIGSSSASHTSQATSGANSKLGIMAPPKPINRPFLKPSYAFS
RECQ1 inh: blocks DNA unwinding by human RECQ1 | RECQ1 DNA unwinding, red fluorescence kinetic read | Potency, µM (doses to about 57.3 µM), hits mostly inhibitors | 240,000 tested, 0.54% active | AID 2549; further: nearly all actives have a fitted effect of over 30% in size
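RECQ1T1 50 nM; forked duplex (20 bp + 30-nt ss tails) 200 nM, ATP 2 mM final; pH 8.0, 2 mM MgCl2, 2.5 ug/ml poly(dI-dC); 15 min compound preincubation; discontinuous kinetic read over 2 h at RT.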
GCN5L2 inh: blocks human GCN5L2 histone acetyltransferase. Q92830. GCN5L2 HAT assay, ThioGlo1 CoA-SH fluorescence. Potency, µM (titrated, usually from 58.9 µM), most hits filed as inhibitors. 390,000 tested, 0.21% active. AID 504327
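ThioGlo1-coupled HAT assay: 20nM GCN5L2, 70uM acetyl-CoA, 75uM H3(1-25) peptide, pH 7.5. Fluorescence read at 340/540nm at start and after 20 min at room temperature.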
WRN helicase inh-1: inhibitors of human WRN helicase. Q14191. WRN helicase unwinding, fluorescent forked duplex, kinetic. Potency, µM (doses to about 114 µM), actives largely listed as inhibitors. 360,000 tested, 0.46% active. AID 651768; further: nearly all actives have a fitted effect of over 55% in size
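Screening of the MLSMR collection measured strand separation of a quenched forked DNA duplex (100 nM) by 20 nM WRN with 2 mM ATP, all final. Compounds were preincubated with enzyme 15 min at room temperature.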
APEX1 inh: blocks human APE1 abasic DNA cleavage | 350,000 tested, 0.35% active | recombinant APE1, TAMRA/BHQ-2 abasic DNA cleavage fluorescence | P27695 | Potency, µM (series often up to 65.8 µM), actives largely listed as inhibitors; further: nearly all actives have a fitted effect of over 55% in size
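Quantitative HTS: incision of a TAMRA/BHQ-2 double-stranded substrate bearing a tetrahydrofuran abasic site by 0.75 nM APE1 raises fluorescence. Substrate 50 nM final, added after 15 min compound preincubation at room temperature; progress as third-minus-first kinetic read difference.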
ERG-DNA inh: blocks human ERG Ets domain binding to DNA | P11308 | fluorescence polarization, His-ERG Ets domain / labelled DNA | Potency, µM (titrated, usually from 76.9 µM), most hits filed as inhibitors | 370,000 tested, 0.028% active | AID 624246; active means well fitted inhibition curve with a large enough effect in the polarisation, with a control signal flat; inconclusive means small, poorly fitted or top-dose-only effect, or effect the other way, or a change in a side signal; inactive means no such curve, though single readings can be large or run the other way; the % refers to the polarisation;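 further: polarization taken with two DNA probes labelled with fluorescein and Texas red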
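His-tagged ERG Ets domain (1 uM in the protein solution; 300mM KCl, 50mM Tris-HCl, 1mM EDTA, 1mM DTT, pH 7.5) received compound, then a probe mix of 5 nM fluorescein-DNA and 100nM Texas-615-DNA. Fluorescence polarization was read for both dyes.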
WRN helicase inh-2: WRN helicase inhibition, cherry-pick retest; shares compounds with WRN helicase inh-1; WRN helicase DNA unwinding, fluorescence kinetic; Potency, µM (doses to about 57.1 µM), usual class: inhibitors; 610 tested, 63% active; AID 720497; further: nearly all actives have a fitted effect of over 65% in size
TO displacement: binds DNA, flagged in WRN inhibitor counterscreen | Potency, µM (series often up to 57.1 µM), hits mostly inhibitors | 610 tested, 10% active | shares compounds with WRN helicase inh-1 | thiazole orange DNA binding displacement, fluorescence;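 further: drop in dye fluorescence marks compound binding to DNA; nearly all actives have a fitted effect of over 60% in size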
BLM helicase inh-2: counter-screen for WRN helicase inhibitors: human BLM helicase inhibition | Recombinant BLM helicase DNA unwinding, red fluorescence | Potency, µM (titrated, usually from 57.1 µM), actives largely listed as inhibitors | 610 tested, 60% active | AID 720503 | shares compounds with WRN helicase inh-1; further: nearly all actives have a fitted effect of over 60% in size
Hits are given with their value. A selection: hits, their analogues and other compounds. The true share with any hit is near 0.88%. Unless noted, the call rests on the fitted dose curve; in most records, active means well fitted curve in the direction sought with a large enough effect; inconclusive means small, poorly fitted or top-dose-only effect, or another doubt; inactive means no such curve, though single readings can be large; an effect the other way counts as inactive or inconclusive.

Screening COc1cc(/C=C2\SC(=Nc3cccnc3)NC2=O)cc(OC)c1OC returned BLM helicase inh-1 inactive, RECQ1 inh inactive, GCN5L2 inh inconclusive, WRN helicase inh-1 13µM, APEX1 inh inactive, ERG-DNA inh inactive, WRN helicase inh-2 inactive, TO displacement inactive and BLM helicase inh-2 inactive.
`O=c1c2ccccc2nc2sc(Nc3cccc(N4CCNCC4)c3)nn12` gave WRN helicase inh-2 22µM, TO displacement inactive and BLM helicase inh-2 inconclusive.
`CCOC(=O)c1ccc(S(=O)(=O)N2CCN(CCC#N)CC2)cc1` gave BLM helicase inh-1 inactive, RECQ1 inh inactive, GCN5L2 inh inactive, WRN helicase inh-1 inactive, APEX1 inh inactive and ERG-DNA inh inactive.
Screening Cc1ccccc1CNC(=O)CCCn1c(=O)c2cccn2c2ccccc21 returned BLM helicase inh-1 inactive, GCN5L2 inh inactive and ERG-DNA inh inactive.
For CC1(C)CC(=O)C(C(C2=C(O)CC(C)(C)CC2=O)c2ccc(O)c([N+](=O)[O-])c2)=C(O)C1 the results were BLM helicase inh-1 inactive, RECQ1 inh inactive, GCN5L2 inh inactive, WRN helicase inh-1 inconclusive, APEX1 inh inactive, ERG-DNA inh inactive, WRN helicase inh-2 22µM, TO displacement inconclusive and BLM helicase inh-2 inactive.
Screening Cc1nnc(-c2cccc(Br)c2)c2cn(-c3cccc(Br)c3)nc12 returned BLM helicase inh-1 inactive, RECQ1 inh inactive, GCN5L2 inh inactive, WRN helicase inh-1 25.1µM, APEX1 inh inactive, ERG-DNA inh inactive, WRN helicase inh-2 inconclusive, TO displacement inactive and BLM helicase inh-2 9.61µM.
CC(C)C[C@@H](/C=C/S(C)(=O)=O)NC(=O)[C@H](CC(C)C)NC(=O)[C@H](CC(C)C)NC(=O)OCc1ccccc1 was read as RECQ1 inh inactive, GCN5L2 inh inactive and APEX1 inh inactive.
COc1ccc(C(CCN2CCCCC2)c2c(OC)cc(OC)c3c(-c4ccccc4)cc(=O)oc23)cc1 (centres undefined) was read as BLM helicase inh-1 inactive, RECQ1 inh inactive, GCN5L2 inh inactive, WRN helicase inh-1 inactive, APEX1 inh inactive and ERG-DNA inh inactive.
Screening C#CCN1C(=O)S/C(=C\c2ccc(-c3ccc(C(=O)O)cc3C)o2)C1=O returned BLM helicase inh-1 inactive, GCN5L2 inh inactive, WRN helicase inh-1 inconclusive, APEX1 inh inconclusive and ERG-DNA inh inactive.
Screening O=C1OC(c2ccc3ccccc3c2O)(c2ccc3ccccc3c2O)c2ccccc21 returned WRN helicase inh-1 inconclusive, ERG-DNA inh inactive, WRN helicase inh-2 inconclusive, TO displacement 24µM and BLM helicase inh-2 inactive.
`Cc1ccc(S(=O)(=O)Nc2ccc3c(c2)c(C(=O)OC(C)C)c(C)n3S(=O)(=O)c2ccc(C)cc2)cc1` gave BLM helicase inh-1 inactive, GCN5L2 inh inactive and ERG-DNA inh inactive.
`N#Cc1c(-c2ccc(Cl)c([N+](=O)[O-])c2)no[n+]1[O-]` gave WRN helicase inh-2 19µM, TO displacement inactive and BLM helicase inh-2 22µM.
Cc1cc2oc(=O)cc(-c3ccccc3)c2c(C)c1-c1sccc1C=O was read as BLM helicase inh-1 inactive, RECQ1 inh inactive, GCN5L2 inh inactive and APEX1 inh inactive.
O=C(Cn1c2ccccc2c(=O)c2ccccc21)N/N=C/c1cc([N+](=O)[O-])ccc1N1CCCCCC1 was read as BLM helicase inh-1 inconclusive, RECQ1 inh inactive, GCN5L2 inh inactive, WRN helicase inh-1 11µM, APEX1 inh inactive, ERG-DNA inh inactive, WRN helicase inh-2 6.1µM, TO displacement inactive and BLM helicase inh-2 1.1µM.
`CN(C)/C=C1\SC(=S)N(c2ccc(Br)cc2)C1=O` gave BLM helicase inh-1 inactive, RECQ1 inh 32µM, GCN5L2 inh inactive, WRN helicase inh-1 inconclusive, APEX1 inh 28µM, ERG-DNA inh inactive, WRN helicase inh-2 24µM, TO displacement inactive and BLM helicase inh-2 22µM.
Cc1cc(C)nc(N2C(=O)CC(Cc3ccc(Cl)cc3)C2=O)n1 (centres undefined) was read as BLM helicase inh-1 inactive, RECQ1 inh inactive, GCN5L2 inh inactive, WRN helicase inh-1 inactive, APEX1 inh inactive and ERG-DNA inh inconclusive.
Screening Cc1ccc(N=Cc2cccc(O)c2O)c(C)c1 returned BLM helicase inh-1 inactive, RECQ1 inh inactive, GCN5L2 inh inactive and APEX1 inh inactive.
`O=c1c(O[C@@H]2O[C@H](CO)[C@H](O)[C@H](O)[C@H]2O)c(-c2ccc(O)c(O)c2)oc2cc(O)cc(O)c12` gave BLM helicase inh-1 inactive, RECQ1 inh inactive, GCN5L2 inh inactive and APEX1 inh inconclusive.
CN(C)c1ccc(/C=C/c2ccc3ccccc3[n+]2C)cc1 was read as BLM helicase inh-1 inconclusive, RECQ1 inh inconclusive, GCN5L2 inh inactive, WRN helicase inh-1 39.8µM, APEX1 inh inactive, ERG-DNA inh inconclusive, WRN helicase inh-2 24.1µM, TO displacement 27.1µM and BLM helicase inh-2 27.1µM.
`CCCSCCCNC(=O)CN1C(=O)CCn2nc(-c3cn(C)c4ccccc34)cc21` gave BLM helicase inh-1 inactive, GCN5L2 inh inactive and ERG-DNA inh inactive.
Screening Cc1ccc(-n2c(O)c(C=Nc3ccccc3-c3n[nH]c(=S)[nH]c3=O)c3ccccc3c2=O)c(C)c1 returned BLM helicase inh-1 inactive, RECQ1 inh inactive, GCN5L2 inh inactive, WRN helicase inh-1 inactive, APEX1 inh inactive and ERG-DNA inh inactive.
CN1/C(=C\C(=O)c2ccco2)C(C)(C)c2ccccc21 was read as BLM helicase inh-1 inactive, RECQ1 inh inactive, GCN5L2 inh inactive, WRN helicase inh-1 inconclusive, APEX1 inh inactive, ERG-DNA inh inconclusive, WRN helicase inh-2 inactive, TO displacement inactive and BLM helicase inh-2 inactive.
Screening CCn1c(C)c(C2=CCN(S(=O)(=O)c3ccc(C)cc3)CC2)c2ccccc21 returned BLM helicase inh-1 inactive, RECQ1 inh inactive, GCN5L2 inh inactive, WRN helicase inh-1 inconclusive, APEX1 inh inactive, ERG-DNA inh inactive, WRN helicase inh-2 inconclusive, TO displacement inactive and BLM helicase inh-2 inconclusive.
O=C1COc2ccc(C(=O)COC(=O)c3ccc4ccccc4n3)cc2N1 was read as BLM helicase inh-1 inconclusive, RECQ1 inh inactive, GCN5L2 inh inactive, WRN helicase inh-1 inconclusive, APEX1 inh inactive, ERG-DNA inh inactive, WRN helicase inh-2 14µM, TO displacement inactive and BLM helicase inh-2 8.6µM.
C=CCN1C(=O)/C(=C/C=C2/N(CC)c3ccc(S(=O)(=O)N(C)C)cc3N2CC)SC1=S was read as BLM helicase inh-1 10µM, RECQ1 inh 4µM, GCN5L2 inh inactive, WRN helicase inh-1 5.3µM, APEX1 inh inconclusive, ERG-DNA inh inactive, WRN helicase inh-2 9.6µM, TO displacement inactive and BLM helicase inh-2 9.6µM.
